Values joined by “and” are separate entries in the source; they are usually repeats but may differ in a detail not shown here. Identical values can stand only once. The whole screen tested about 2,400 compounds, of which about 1,400 (58%) were called active.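 Rule for the calls: active = inhibition of 30% or more at any tested dose; inconclusive = primary hits over the limit that were never retested; inactive = the rest.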 So high a share suggests a set chosen from earlier hits. Some of the results follow.
Test: ADP Hunter readout inhibition without MgcRacGAP – biochemical, coupled enzyme counter-screen, artefact control for MgcRacGAP inhibitor project, dose response (AID 624351);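 note: signal is the ADP detection kit reading of free GDP without any GAP enzyme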
Details: fluorescence, no MgcRacGAP; series mostly up to 80 µM

| Compound | IC50 |
| --- | --- |
| COc1ccc(CCNCc2cccc(C(F)(F)F)c2)cc1OC | inactive |
| Cc1cccc(N2C(=O)/C(=C/c3ccc(CN(CCC#N)S(C)(=O)=O)o3)C(=O)NC2=S)c1 | inactive |
| CN(C)c1ccc2c(c1)N=C(c1ccco1)OP2(=S)N1CCOCC1 (centres undefined) | inactive |
| O=C1NC(=O)C(=Cc2c(Cl)cccc2Cl)C(=O)N1 | inactive |
| COc1cc(CNCCc2ccc3c(c2)OCO3)cc(OC)c1OC | inactive |
| O=C1NC(=S)N(c2ccccc2)C(=O)/C1=C/c1ccco1 | inactive |
| O=C(O)c1ccccc1-c1ccc(C=C2C(=O)N(c3ccccc3)C(=S)N(c3ccccc3)C2=O)o1 | inactive |
| COc1cc(/C=C/c2nc3ccccc3c(=O)n2-c2ccccc2O)ccc1O | 38.1 µM (active) |
| COP(=S)(OC)SCn1nnc2ccccc2c1=O | inactive |
| O=C1NC(=S)N(C2CC2)C(=O)/C1=C/c1ccc2c(c1)CCN2CCCCl | inactive |
| O=C(O)CCn1cc(C=C2C(=O)NC(=S)NC2=O)c(-c2ccccc2)n1 | inactive |
| O=C(NC1CCCCC1)Oc1cc2oc(=O)sc2cc1Cl | inactive |
| O=C1NC(=O)N(CCC2=CCCCC2)C(=O)/C1=C/c1ccc(O)cc1 | inactive |
| O=P1(c2ccccc2)Nc2ccccc2N1c1ccccc1 (centres undefined) | 29.5 µM (active) |
| O=C1NC(=O)C(=Cc2ccco2)C(=O)N1 | inactive |
| COc1ccccc1N1CCN(Cc2cccc(Br)c2)CC1 | inactive |
| Cc1cc(-c2cc(C)c(N)c(C)c2)cc(C)c1N | 11.2 µM (active) |
| Cc1ccccc1N1C(=O)NC(=O)/C(=C\c2cnn(-c3ccccc3)c2)C1=O | inactive |
| CN1CCN(c2ccc(N)cc2)CC1 | 42.7 µM (active) |
| O=C1NC(=O)C(=Cc2cc(Cl)ccc2OCc2ccc(C(=O)O)cc2)C(=O)N1 | inactive |
| Nc1ccc(Sc2ccc(N)cc2)cc1 | 10.4 µM (active) |
| Fc1ccc(CNCCc2ccccc2)cc1 | inactive |

| Compound | IC50 |
| --- | --- |
| Cc1ccc2c(C)c3ccc4ccccc4c3c[n+]2c1 | inactive |
| c1ccc(CN2CCN(Cc3ccc4ccccc4c3)CC2)cc1 | inactive |
| N/C(=N\[N+](=O)[O-])N/N=C/c1ccc(O)cc1 | 20.8 µM (active) |
| O=C(COc1ccccc1)N1CCN(CC2CC3C=CC2C3)CC1 (centres undefined) | inactive |
| O=C(COc1ccc2ccccc2c1)N1CCN(Cc2ccncc2)CC1 | inactive |
| O=C(COc1ccccc1)N1CCN(C2CCCC2)CC1 | inactive |
| CNC(=O)Oc1ccc(-c2cn3cc(C)ccc3n2)cc1 | 37.7 µM (active) |
| CN(C)c1ccc(/C=C/c2cc[n+](C)c3ccccc23)cc1 | 47.2 µM (active) and 59.7 µM (active) |
| O=C(Cc1ccccc1)N1CCN(Cc2ccc(F)cc2)CC1 | inactive |
| COc1ccc(Br)cc1CNCCc1cccc(Cl)c1 | inactive |
| COc1ccc(N2CC2c2ccncc2)cc1 (centres undefined) | inactive |
| O=C1NC(=O)N(c2ccccc2)C(=O)/C1=C/c1coc2ccc(O)cc2c1=O | inactive |
| Cc1nn(CCC#N)c2c1P(=S)(N1CCCC1)OC(c1ccc(F)cc1)=N2 (centres undefined) | inactive |
| CN(C)c1ccc(/C=C2/C(=O)NC(=O)N(Cc3ccco3)C2=O)cc1 | inactive |
| COc1cccc(CN2CCN(Cc3cccc(F)c3)CC2)c1 | inactive |
| O=P(Oc1ccc(-c2ccccc2)cc1)(N1CC1)N1CC1 | inactive |
| Cc1cc(/C=C2\C(=O)NC(=O)N(c3cccc(F)c3)C2=O)c(C)n1-c1cc(C(=O)O)cc(C(=O)O)c1 | inactive |
| CCc1ccc(CNCCc2c[nH]c3ccccc23)cc1 | inactive |
| COc1ccc(CNCCc2ccc(Cl)cc2)c(OC)c1OC | inactive |
| Cc1cc(-c2ccc(N)c(C)c2)ccc1N | 14.2 µM (active) |
| Brc1cccc(CNCCc2ccc3c(c2)OCO3)c1 | inactive |
| CSc1ccc(CN2CCN(Cc3ccccc3Cl)CC2)cc1 | inactive |
